Data reported in PubChem BioAssay (Tox21).
Records with an inconclusive call do not appear. Activity calls are given as the source filed them. Unless noted, the call rests on the fitted dose curve; in most records, active means well fitted curve in the direction sought with a large enough effect in the repeat runs; inconclusive means weak or mixed curves; inactive means flat fitted curve, though single readings scatter.

What was measured:
[1] = qHTS assay to test for compound auto fluorescence at 535 nm (green) in HEK293 cells (AID 720680); details: green autofluorescence 485/535 nm; series mostly up to 91.3 µM
[2] = qHTS assay to test for compound auto fluorescence at 460 nm (blue) in HEK293 cell free culture (AID 720681); details: cell-free medium, autofluorescence 405/460 nm (blue); series mostly up to 91.3 µM
How it was run: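 Compounds were added to cell-free DMEM with 10% FBS and fluorescence read directly. The blue channel used 405 nm excitation and 460 nm emission, with triamterene as the reference fluorophore.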

[3] = qHTS assay to test for compound auto fluorescence at 535 nm (green) in HEK293 cell free culture (AID 720682); details: cell-free medium, green autofluorescence 485/535 nm; series mostly up to 91.3 µM
How it was run: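 Cell-free medium (DMEM, 10% FBS) receives compound or DMSO by pintool. Plate read directly at Ex 485/Em 535 nm. Signal converted to fluorescein equivalency.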

[4] = qHTS assay to test for compound auto fluorescence at 590 nm (red) in HEK293 cell free culture (AID 720683); details: cell-free medium autofluorescence, Ex540/Em590 red; series mostly up to 91.3 µM
How it was run: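 Cell-free wells of DMEM with 10% FBS received compound, and intrinsic fluorescence was read at excitation/emission 540/590 nm. Values expressed as equivalence to Rose Bengal sodium.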

[5] = qHTS assay to test for compound auto fluorescence at 590 nm (red) in HepG2 cell free culture (AID 720684); details: cell-free medium autofluorescence, red 540/590 nm; series mostly up to 91.3 µM
How it was run: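 Rose Bengal sodium served as the reference for red signal. Test compounds were dispensed into serum-containing MEM (10% FBS) without cells, and plates were read at 540/590 nm.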

[6] = qHTS assay to test for compound auto fluorescence at 460 nm (blue) in HepG2 cell free culture (AID 720685); details: Cell-free culture medium, blue autofluorescence 405/460 nm; series mostly up to 91.3 µM
How it was run: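 Cell-free plates of MEM plus 10% FBS received 23 nL compound or DMSO vehicle; blue-channel (405/460 nm) intensity scored against triamterene as reference fluorophore.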

[7] = qHTS assay to test for compound auto fluorescence at 535 nm (green) in HepG2 cell free culture (AID 720686); details: Cell-free medium, green autofluorescence 485/535 nm; series mostly up to 91.3 µM
[8] = qHTS assay to test for compound auto fluorescence at 460 nm (blue) in HepG2 cells (AID 720687); details: autofluorescence 405/460 nm, 1 h; series mostly up to 91.3 µM
How it was run: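 HepG2 cells in MEM with 10% FBS, attached overnight at 37 C, were exposed to compound or DMSO for 1 hr at 37 C, 5% CO2. Blue fluorescence was read at 405/460 nm, with triamterene as reference fluorophore.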

[9] = molecular target: Glucocorticoid receptor (Homo sapiens) (UniProt P04150); assay: qHTS assay to identify small molecule agonists of the glucocorticoid receptor (GR) signaling pathway (AID 720691; active means well fitted activation curve with a large enough effect in the signal ratio in the repeat runs, not every such curve was filed as active; the % refers to the signal ratio); details: GR-bla HeLa, beta-lactamase reporter ratio, 18 h; series mostly up to 62.4 µM
Glucocorticoid receptor (Homo sapiens), sequence (P04150 whole entry, looked up): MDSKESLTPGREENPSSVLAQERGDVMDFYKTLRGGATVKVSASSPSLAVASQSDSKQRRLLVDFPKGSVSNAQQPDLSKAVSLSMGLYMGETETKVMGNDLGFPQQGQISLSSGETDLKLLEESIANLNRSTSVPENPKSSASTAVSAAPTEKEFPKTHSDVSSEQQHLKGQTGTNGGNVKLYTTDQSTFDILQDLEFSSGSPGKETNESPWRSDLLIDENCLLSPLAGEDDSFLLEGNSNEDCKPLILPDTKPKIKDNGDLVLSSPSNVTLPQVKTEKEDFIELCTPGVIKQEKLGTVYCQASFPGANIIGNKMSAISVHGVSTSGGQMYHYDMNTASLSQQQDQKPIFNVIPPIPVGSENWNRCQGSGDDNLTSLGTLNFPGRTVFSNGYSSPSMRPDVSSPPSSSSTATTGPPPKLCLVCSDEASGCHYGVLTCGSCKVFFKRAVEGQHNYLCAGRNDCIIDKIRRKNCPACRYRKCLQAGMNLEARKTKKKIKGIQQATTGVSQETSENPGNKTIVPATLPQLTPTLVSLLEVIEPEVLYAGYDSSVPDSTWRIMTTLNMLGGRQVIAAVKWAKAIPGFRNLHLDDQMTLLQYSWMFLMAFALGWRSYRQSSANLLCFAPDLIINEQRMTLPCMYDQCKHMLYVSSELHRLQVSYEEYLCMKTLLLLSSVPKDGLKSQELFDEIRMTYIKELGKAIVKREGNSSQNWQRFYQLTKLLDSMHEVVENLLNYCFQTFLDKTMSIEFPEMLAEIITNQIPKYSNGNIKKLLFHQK
How it was run: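 A HeLa cervical cancer line expressing GR and a glucocorticoid response element-driven beta-lactamase gene is treated with compounds for 18 h; LiveBLAzer B/G FRET substrate is then applied and fluorescence read.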

[10] = molecular target: Glucocorticoid receptor (Homo sapiens) (UniProt P04150); assay: qHTS assay to identify small molecule antagonists of the glucocorticoid receptor (GR) signaling pathway (AID 720692; active means well fitted inhibition curve with a large enough effect in the signal ratio in the repeat runs, not every such curve was filed as active; the % refers to the signal ratio); details: GR-bla HeLa, beta-lactamase FRET ratio, dexamethasone-stimulated, 18 h; series mostly up to 58.5 µM
How it was run: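 GRE-bla HeLa line, dex-stimulated (5 nM final). Compound exposure 18 h, 37 C. Beta-lactamase FRET read after 2 h RT substrate.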

Measured: Potency

CC(=O)[C@H]1CC[C@H]2[C@@H]3CC[C@H]4C[C@](C)(O)CC[C@]4(C)[C@H]3CC[C@]12C
inactive: [1] | [2] | [3] | [4] | [5] | [6] | [7] | [8] | [9] | [10]

CC(=O)CCC(C)=O
inactive: [1] | [2] | [3] | [4] | [5] | [6] | [7] | [8] | [9] | [10]

CCOc1nc(F)cc2nc(S(=O)(=O)Nc3c(Cl)cccc3Cl)nn12
inactive: [1] | [2] | [3] | [4] | [5] | [6] | [7] | [8] | [9] | [10]

COC(=O)C(Cl)C(=O)OC
inactive: [1] | [2] | [3] | [4] | [5] | [6] | [7] | [8] | [9] | [10]

N#Cc1ccc(Cl)cc1
inactive: [1] | [2] | [3] | [4] | [5] | [6] | [7] | [8] | [9] | [10]

COC(=O)C(Br)CBr (stereo not given)
inactive: [1] | [2] | [3] | [4] | [5] | [6] | [7] | [8] | [9] | [10]

CCCCCC[N+](=O)[O-]
inactive: [1] | [2] | [3] | [4] | [5] | [6] | [7] | [8] | [9] | [10]

C=C(C#N)CCC#N
inactive: [1] | [2] | [3] | [4] | [5] | [6] | [7] | [8] | [9] | [10]

CCOc1ccc(C(C)(C)COCc2cccc(Oc3ccccc3)c2)cc1
inactive: [1] | [2] | [3] | [4] | [5] | [6] | [7] | [8] | [9] | [10]

C/C=C/C=O
inactive: [1] | [2] | [3] | [4] | [5] | [6] | [7] | [8] | [9] | [10]
